How the values were obtained:
Assay in all cases: log2 ratio of Biotin-Ahx-Ub-VS probe labelling (fragment/DMSO); higher = less target engagement (more negative = stronger competition), active = hit call of the paper (q ≤ 0.05, log2 ratio ≤ -1)
Settings in all cases: compound concentration: 200 uM; treatment time: 3 h
OTUD6B = target: T1, OTUD6B (UniProt Q8N6M0)
T1 sequence (whole entry): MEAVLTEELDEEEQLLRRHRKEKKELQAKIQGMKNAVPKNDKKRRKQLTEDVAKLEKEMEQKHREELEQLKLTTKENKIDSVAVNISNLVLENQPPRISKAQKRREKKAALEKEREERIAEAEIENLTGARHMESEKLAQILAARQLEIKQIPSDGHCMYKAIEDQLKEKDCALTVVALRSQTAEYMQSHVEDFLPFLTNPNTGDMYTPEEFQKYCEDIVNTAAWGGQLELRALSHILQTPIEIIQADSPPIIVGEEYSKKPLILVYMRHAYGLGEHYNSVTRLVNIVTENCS
In short: (§1)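 Fragment (200 µM) or vehicle was incubated for 3 h with triplicate HEK293T lysate samples of 495 µg, which were then treated with Biotin-Ahx-Ub-VS at 0.5 µM final for 1 h. Labelled DUBs were enriched on NeutrAvidin, digested with LysC and trypsin, and analysed by diaPASEF LC-MS/MS. Values are average log2 fragment/vehicle ratios from an unpaired t-test on global-median-normalised Spectronaut label-free quantities, using proteins with ≥2 unique peptides.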

OTUD7B = target: T2, OTUD7B (UniProt Q6GQQ9)
T2 sequence (whole entry): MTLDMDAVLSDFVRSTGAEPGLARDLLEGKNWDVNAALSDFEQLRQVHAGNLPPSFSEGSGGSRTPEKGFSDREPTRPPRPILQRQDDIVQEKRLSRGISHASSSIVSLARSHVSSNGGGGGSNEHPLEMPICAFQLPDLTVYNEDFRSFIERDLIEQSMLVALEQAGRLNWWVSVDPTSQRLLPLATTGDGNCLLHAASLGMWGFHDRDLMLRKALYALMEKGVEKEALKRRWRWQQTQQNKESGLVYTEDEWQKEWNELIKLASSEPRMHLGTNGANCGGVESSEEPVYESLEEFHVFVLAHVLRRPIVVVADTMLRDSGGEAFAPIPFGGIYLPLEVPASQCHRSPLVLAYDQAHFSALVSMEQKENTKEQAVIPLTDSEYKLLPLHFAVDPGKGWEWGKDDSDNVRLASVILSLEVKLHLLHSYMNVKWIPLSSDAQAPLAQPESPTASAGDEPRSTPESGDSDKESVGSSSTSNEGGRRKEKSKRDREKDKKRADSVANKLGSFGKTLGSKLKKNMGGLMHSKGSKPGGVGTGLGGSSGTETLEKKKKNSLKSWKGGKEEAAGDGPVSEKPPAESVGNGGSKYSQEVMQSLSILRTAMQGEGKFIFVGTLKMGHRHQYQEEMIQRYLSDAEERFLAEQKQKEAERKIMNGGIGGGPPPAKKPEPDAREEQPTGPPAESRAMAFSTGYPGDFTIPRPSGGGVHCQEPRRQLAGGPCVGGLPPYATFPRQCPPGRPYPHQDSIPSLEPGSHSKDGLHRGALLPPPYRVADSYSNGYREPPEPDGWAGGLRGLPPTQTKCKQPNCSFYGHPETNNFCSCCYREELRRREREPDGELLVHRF
In short: as §1

PRPF8 = PRPF8 (UniProt Q6P2Q9)
In short: as §1

PSMD7 = target: T3, PSMD7 (UniProt P51665)
T3 sequence (whole entry): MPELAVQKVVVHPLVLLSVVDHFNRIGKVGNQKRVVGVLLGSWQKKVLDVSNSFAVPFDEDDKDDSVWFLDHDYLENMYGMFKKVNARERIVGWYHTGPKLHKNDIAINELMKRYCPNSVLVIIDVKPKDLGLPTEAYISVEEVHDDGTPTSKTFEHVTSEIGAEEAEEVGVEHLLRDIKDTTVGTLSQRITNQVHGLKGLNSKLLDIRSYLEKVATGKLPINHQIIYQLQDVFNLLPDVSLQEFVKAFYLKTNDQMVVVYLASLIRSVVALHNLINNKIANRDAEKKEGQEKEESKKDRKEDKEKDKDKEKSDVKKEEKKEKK
In short: as §1

UCHL1 = UCHL1 (UniProt P09936)
Sequence of UCHL1 (P09936 whole entry, looked up): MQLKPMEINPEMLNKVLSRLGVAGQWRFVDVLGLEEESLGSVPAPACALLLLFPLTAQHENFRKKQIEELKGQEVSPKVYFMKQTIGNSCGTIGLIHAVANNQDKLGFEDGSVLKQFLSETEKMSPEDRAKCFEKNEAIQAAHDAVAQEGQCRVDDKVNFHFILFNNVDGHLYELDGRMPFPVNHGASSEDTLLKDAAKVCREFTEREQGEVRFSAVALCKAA
In short: as §1

UCHL3 = target: T4, UCHL3 (UniProt P15374)
T4 sequence (whole entry): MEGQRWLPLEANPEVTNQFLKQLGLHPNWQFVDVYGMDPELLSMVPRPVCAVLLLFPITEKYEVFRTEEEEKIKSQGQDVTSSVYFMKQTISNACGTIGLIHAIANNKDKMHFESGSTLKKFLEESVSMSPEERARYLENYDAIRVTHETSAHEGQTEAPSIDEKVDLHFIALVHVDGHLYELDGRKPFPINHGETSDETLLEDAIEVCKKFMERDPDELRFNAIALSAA
In short: as §1

UCHL5 = target: T5, UCHL5 (UniProt Q9Y5K5)
T5 sequence (whole entry): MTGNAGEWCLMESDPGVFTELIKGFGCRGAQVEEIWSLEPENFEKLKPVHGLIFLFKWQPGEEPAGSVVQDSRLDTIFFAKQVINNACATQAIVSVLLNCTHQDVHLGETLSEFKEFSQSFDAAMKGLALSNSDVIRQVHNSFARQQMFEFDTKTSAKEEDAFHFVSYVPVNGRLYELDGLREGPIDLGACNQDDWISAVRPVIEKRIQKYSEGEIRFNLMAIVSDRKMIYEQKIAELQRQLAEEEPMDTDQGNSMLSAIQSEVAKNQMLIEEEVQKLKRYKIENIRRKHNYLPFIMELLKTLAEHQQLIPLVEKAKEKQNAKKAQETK
In short: as §1

USP10 = USP10 (UniProt Q14694)
Sequence of USP10 (Q14694 whole entry): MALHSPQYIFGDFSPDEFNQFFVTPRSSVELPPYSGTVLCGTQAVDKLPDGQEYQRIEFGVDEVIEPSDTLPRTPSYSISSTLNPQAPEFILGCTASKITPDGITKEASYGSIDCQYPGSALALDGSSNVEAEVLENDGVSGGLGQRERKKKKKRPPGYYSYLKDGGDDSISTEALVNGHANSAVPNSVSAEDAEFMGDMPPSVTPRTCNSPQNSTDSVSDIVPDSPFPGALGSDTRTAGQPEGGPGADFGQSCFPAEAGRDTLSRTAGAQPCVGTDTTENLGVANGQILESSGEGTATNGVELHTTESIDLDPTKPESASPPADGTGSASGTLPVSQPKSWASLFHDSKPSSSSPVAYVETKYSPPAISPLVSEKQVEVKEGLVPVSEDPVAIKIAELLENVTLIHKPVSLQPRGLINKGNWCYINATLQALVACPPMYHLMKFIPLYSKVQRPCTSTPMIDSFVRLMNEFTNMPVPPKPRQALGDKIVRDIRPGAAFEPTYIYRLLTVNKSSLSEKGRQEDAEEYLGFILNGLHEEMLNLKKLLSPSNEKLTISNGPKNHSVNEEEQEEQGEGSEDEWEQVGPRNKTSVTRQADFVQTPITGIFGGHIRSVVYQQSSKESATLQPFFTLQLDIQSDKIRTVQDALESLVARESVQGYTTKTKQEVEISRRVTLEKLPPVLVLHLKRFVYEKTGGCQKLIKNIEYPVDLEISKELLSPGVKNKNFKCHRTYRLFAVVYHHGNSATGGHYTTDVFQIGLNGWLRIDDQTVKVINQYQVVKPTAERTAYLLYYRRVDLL
In short: as §1

USP15 = target: T6, USP15 (UniProt Q9Y4E8)
T6 sequence (whole entry): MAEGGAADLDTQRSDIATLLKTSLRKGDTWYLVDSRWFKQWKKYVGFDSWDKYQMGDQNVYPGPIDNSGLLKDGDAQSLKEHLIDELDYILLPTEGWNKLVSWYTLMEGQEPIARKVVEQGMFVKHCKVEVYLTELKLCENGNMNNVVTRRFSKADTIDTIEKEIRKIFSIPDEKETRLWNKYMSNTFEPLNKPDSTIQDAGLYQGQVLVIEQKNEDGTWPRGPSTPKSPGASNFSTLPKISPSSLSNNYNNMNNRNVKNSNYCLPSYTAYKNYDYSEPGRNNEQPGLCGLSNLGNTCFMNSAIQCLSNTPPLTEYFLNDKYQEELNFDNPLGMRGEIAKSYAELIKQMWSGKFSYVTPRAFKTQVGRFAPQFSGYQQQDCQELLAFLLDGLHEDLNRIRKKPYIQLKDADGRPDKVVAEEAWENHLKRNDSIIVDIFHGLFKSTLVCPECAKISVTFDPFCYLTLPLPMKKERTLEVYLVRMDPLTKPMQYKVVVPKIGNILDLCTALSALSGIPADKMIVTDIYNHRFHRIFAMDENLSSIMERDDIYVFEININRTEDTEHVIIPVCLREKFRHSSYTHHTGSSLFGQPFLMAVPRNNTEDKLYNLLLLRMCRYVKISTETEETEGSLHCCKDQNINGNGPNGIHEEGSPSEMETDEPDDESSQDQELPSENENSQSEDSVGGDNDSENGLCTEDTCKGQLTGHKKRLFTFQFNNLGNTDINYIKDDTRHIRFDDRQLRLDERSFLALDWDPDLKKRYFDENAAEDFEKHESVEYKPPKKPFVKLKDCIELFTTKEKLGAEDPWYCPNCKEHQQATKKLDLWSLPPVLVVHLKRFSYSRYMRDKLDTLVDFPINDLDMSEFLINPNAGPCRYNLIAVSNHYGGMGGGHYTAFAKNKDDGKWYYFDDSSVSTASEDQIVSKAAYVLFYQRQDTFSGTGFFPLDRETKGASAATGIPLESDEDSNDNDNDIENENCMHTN
In short: as §1

USP16 = USP16 (UniProt Q9Y5T5)
Sequence of USP16 (Q9Y5T5 whole entry, looked up): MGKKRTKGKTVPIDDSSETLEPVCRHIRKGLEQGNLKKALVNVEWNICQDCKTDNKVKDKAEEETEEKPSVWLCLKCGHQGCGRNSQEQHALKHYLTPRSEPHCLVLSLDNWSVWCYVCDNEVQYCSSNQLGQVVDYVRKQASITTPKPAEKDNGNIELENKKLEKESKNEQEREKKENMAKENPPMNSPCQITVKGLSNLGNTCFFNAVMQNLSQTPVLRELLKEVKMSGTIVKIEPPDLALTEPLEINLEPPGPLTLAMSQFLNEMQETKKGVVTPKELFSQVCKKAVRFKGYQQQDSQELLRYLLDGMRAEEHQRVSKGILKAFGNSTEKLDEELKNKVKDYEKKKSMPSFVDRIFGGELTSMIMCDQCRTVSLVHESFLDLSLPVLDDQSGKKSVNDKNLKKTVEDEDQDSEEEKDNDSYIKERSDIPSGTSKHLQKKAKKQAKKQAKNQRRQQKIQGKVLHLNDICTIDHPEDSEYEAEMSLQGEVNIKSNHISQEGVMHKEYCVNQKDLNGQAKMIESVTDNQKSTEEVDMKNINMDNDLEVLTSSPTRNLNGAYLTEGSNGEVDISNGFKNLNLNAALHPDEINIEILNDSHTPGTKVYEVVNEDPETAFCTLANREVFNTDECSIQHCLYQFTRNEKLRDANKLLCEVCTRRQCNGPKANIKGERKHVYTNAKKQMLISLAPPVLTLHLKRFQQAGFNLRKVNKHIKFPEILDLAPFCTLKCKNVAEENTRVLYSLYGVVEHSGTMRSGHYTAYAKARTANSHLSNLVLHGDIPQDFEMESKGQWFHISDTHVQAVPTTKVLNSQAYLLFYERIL
In short: as §1

Measured: log2 ratio of Biotin-Ahx-Ub-VS probe labelling

Cl.O=C(CCl)N1CCn2ncc(O)c2C1
inactive: OTUD6B -0.223 | PRPF8 0.218 | PSMD7 -0.249 | UCHL3 -0.188 | USP10 -0.00467 | USP15 -0.99 | USP16 -0.0885
active: OTUD7B -1.54 | UCHL1 -1.49 | UCHL5 -1.12
